# Values without a mark were called inactive.
# Compound: ClCC(=O)N1CCCC1=O
# Experiment: log2 ratio of Biotin-Ahx-Ub-VS probe labelling (fragment/DMSO); higher = less target engagement (more negative = stronger competition), active = hit call of the paper (q ≤ 0.05, log2 ratio ≤ -1)
# Details: compound concentration: 200 uM; treatment time: 3 h
# Experimental: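 Competitive ABPP in HEK293T cell lysate. Lysates were treated with each chloroacetamide fragment at 200 µM for 3 h, then with Biotin-Ahx-Ub-VS (0.5 µM, 1 h), NeutrAvidin-enriched and analysed by diaPASEF LC-MS/MS. Protein LFQ was median-normalised; average log2 ratio is fragment/DMSO from an unpaired t-test (n=3 treated, n=44 DMSO). Hits: q ≤ 0.05, log2 ratio ≤ -1, unique peptides ≥ 2.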
# UniProt P62068, sequence (P62068 whole entry): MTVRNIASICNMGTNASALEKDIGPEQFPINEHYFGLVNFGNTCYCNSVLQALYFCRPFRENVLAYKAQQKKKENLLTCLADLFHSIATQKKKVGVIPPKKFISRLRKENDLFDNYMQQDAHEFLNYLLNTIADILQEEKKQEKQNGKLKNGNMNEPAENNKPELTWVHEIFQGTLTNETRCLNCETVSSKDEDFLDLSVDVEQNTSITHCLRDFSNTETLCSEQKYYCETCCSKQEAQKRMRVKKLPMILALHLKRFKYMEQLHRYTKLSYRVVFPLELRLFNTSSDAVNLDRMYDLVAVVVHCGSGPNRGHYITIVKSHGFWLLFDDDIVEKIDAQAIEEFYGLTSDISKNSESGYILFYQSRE
# UniProt Q96JH7, sequence (Q96JH7 whole entry): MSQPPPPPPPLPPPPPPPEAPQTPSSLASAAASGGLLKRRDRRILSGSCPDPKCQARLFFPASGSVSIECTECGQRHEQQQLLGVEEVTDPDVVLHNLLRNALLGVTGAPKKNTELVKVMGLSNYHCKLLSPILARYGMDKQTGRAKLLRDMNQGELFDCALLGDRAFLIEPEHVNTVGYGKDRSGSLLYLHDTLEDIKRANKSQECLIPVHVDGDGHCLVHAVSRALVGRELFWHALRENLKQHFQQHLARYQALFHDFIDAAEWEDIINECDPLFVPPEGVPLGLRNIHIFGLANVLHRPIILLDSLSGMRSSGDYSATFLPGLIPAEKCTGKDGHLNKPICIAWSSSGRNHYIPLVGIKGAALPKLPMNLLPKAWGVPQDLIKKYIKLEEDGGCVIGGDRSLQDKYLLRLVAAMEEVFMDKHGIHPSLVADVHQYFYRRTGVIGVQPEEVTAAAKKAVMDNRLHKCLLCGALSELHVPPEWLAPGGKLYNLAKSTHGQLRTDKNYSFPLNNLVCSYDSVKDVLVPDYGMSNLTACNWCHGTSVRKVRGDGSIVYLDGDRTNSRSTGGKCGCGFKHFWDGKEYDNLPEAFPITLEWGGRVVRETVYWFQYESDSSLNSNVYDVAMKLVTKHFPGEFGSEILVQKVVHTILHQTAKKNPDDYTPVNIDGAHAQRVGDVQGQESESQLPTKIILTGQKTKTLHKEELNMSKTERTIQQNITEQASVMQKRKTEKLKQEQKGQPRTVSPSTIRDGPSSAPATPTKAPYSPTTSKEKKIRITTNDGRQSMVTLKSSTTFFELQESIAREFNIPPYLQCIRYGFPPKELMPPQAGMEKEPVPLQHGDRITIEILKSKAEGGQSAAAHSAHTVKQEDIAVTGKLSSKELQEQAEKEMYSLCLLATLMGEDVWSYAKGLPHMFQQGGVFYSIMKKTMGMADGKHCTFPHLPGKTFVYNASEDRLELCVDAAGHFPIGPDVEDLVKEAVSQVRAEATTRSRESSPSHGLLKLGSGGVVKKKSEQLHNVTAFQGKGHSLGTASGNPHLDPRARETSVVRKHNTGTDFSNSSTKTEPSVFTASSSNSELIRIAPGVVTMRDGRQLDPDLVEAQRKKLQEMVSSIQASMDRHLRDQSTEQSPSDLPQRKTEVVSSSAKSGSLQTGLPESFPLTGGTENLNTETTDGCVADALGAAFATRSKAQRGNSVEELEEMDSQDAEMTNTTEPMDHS
# UniProt Q96RU2, sequence (Q96RU2 whole entry): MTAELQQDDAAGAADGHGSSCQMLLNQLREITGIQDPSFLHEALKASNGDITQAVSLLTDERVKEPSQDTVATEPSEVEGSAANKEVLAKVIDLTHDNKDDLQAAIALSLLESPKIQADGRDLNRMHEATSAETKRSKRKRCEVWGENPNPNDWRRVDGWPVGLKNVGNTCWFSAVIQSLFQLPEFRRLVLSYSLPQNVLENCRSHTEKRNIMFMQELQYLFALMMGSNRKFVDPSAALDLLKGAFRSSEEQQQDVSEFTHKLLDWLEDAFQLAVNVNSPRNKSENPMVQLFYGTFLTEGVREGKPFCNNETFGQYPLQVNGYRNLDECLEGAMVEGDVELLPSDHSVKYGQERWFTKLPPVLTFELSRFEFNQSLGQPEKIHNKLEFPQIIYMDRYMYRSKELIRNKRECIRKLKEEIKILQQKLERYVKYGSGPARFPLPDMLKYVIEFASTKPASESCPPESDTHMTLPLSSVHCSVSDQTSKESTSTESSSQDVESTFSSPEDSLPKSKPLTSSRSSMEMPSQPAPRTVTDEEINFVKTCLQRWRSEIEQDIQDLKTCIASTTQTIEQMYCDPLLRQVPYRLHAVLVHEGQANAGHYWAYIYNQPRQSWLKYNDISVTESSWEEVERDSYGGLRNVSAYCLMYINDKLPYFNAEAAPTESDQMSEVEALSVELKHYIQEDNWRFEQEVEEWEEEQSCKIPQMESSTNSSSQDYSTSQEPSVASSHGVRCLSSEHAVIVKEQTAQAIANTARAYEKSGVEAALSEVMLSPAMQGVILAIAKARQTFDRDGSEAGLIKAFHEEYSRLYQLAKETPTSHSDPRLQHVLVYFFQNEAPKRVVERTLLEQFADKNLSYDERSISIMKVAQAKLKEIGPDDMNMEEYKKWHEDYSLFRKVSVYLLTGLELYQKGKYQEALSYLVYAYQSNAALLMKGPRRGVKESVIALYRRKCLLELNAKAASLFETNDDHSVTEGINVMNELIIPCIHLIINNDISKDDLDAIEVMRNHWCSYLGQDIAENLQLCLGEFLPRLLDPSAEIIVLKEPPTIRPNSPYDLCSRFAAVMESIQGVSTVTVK
# UniProt Q13107, sequence (Q13107 whole entry): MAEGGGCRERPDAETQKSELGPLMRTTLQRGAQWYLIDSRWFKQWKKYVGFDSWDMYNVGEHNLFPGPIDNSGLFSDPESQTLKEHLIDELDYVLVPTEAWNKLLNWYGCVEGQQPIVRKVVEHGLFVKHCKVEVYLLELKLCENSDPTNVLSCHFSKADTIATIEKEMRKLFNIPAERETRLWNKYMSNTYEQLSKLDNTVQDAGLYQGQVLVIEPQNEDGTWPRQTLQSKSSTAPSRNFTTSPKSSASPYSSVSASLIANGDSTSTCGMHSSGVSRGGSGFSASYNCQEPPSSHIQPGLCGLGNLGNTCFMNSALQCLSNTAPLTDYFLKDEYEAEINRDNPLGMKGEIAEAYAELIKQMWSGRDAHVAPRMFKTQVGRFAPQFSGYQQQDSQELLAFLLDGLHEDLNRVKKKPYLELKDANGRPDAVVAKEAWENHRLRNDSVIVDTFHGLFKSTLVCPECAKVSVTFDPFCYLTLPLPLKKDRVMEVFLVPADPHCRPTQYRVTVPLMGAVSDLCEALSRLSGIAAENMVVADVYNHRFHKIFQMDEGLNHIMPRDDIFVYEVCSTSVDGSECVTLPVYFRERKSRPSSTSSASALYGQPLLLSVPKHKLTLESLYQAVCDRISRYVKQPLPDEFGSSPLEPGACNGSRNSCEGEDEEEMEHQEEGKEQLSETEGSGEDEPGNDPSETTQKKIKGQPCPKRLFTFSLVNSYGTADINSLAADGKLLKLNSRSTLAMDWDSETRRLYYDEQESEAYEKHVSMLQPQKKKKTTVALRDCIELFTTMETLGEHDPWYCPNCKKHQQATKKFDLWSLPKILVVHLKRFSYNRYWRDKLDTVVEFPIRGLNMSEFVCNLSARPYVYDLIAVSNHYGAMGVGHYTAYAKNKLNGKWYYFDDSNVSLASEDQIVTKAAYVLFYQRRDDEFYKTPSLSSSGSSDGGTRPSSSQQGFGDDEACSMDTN
# UniProt P54252, sequence (P54252 whole entry): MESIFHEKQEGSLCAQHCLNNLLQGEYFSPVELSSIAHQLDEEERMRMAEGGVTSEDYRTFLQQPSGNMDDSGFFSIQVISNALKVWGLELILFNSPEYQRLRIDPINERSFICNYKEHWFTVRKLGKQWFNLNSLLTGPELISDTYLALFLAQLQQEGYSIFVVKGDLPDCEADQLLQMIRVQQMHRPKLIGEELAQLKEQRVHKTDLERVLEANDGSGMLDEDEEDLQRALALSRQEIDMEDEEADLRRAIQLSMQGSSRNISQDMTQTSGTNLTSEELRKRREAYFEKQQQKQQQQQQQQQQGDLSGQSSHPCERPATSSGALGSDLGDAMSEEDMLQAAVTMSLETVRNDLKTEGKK
# UniProt Q9UHP3, sequence (Q9UHP3 whole entry): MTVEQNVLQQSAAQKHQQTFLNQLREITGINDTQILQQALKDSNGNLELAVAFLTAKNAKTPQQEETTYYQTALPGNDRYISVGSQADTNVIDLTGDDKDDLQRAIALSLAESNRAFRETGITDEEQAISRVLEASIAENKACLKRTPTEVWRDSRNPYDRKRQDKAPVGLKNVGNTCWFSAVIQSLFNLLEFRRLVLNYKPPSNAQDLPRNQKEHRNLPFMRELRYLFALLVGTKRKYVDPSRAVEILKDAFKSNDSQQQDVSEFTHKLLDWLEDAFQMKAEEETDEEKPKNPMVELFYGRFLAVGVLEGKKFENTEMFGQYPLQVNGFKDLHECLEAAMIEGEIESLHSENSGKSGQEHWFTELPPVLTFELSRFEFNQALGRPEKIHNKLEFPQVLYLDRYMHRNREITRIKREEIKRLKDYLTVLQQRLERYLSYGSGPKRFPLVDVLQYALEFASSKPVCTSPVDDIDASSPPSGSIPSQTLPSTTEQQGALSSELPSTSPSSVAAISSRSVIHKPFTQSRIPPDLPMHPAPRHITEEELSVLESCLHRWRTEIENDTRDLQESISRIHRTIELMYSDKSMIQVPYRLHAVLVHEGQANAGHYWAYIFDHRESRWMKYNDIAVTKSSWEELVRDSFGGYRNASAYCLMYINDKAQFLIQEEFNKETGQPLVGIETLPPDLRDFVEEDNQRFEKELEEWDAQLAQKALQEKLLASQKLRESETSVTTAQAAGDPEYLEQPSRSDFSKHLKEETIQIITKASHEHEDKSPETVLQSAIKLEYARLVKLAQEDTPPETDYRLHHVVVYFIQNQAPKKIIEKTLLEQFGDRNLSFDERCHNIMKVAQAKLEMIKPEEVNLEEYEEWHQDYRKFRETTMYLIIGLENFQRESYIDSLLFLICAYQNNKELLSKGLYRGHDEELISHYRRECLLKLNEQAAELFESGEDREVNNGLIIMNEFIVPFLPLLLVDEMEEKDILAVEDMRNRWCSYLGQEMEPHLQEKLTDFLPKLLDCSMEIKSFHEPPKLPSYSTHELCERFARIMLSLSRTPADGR
row,Target,log2 ratio of Biotin-Ahx-Ub-VS probe labelling
1,UCHL3 (UniProt P15374),0.027
2,YOD1 (UniProt Q5VVQ6),-0.311
3,UniProt O00507,-0.733
4,USP48 (UniProt Q86UV5),-0.22
5,USP9X (UniProt Q93008),-0.16
6,USP7 (UniProt Q93009),-0.135
7,EIF3H (UniProt O15372),0.0752
8,USP28 (UniProt Q96RU2),-0.413
9,UniProt P51784,-0.126
10,PSMD7 (UniProt P51665),-0.274
11,USP10 (UniProt Q14694),-0.0833
12,USP15 (UniProt Q9Y4E8),-0.378
13,USP5 (UniProt P45974),-0.246
14,USP14 (UniProt P54578),-0.184
15,USP22 (UniProt Q9UPT9),-0.616
16,OTUD6B (UniProt Q8N6M0),-0.48
17,UniProt Q5T2D3,-0.924
18,USP4 (UniProt Q13107),-0.146
19,UCHL5 (UniProt Q9Y5K5),-0.166
20,FAM105A (UniProt Q9NUU6),-0.739

row,Target,log2 ratio of Biotin-Ahx-Ub-VS probe labelling
1,VCPIP1 (UniProt Q96JH7),-0.53
2,OTUD5 (UniProt Q96G74),-0.377
3,UniProt Q9P2H5,-0.151
4,UniProt Q9UGI0,-0.149
5,EIF3F (UniProt O00303),-0.166
6,PRPF8 (UniProt Q6P2Q9),0.106
7,USP42 (UniProt Q9H9J4),-0.218
8,USP47 (UniProt Q96K76),-0.175
9,ALG13 (UniProt Q9NP73),0.188
10,USP25 (UniProt Q9UHP3),-0.183
11,USP46 (UniProt P62068),-0.141
12,BAP1 (UniProt Q92560),-0.142
13,USP16 (UniProt Q9Y5T5),-0.298
14,USP34 (UniProt Q70CQ2),-0.582
15,UCHL1 (UniProt P09936),-0.746
16,USP19 (UniProt O94966),-0.376
17,ATXN3 (UniProt P54252),-0.301
18,OTUD4 (UniProt Q01804),-0.294
19,UniProt O00487,0.00332
20,USP8 (UniProt P40818),-0.417
